SNCA expr inh = reduces expression of the alpha-synuclein gene. HEK-293 SNCA-luciferase knock-in, luminescence, 24 h. Potency, µM (titrated, usually from 57.2 µM), without a hit: at the highest dose activity change, negative = inhibition, actives largely listed as inhibitors. 0.17% of 140,000 active. AID 1671194;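 note: plate controls were DMSO cells for no effect and cell-free wells for full effect; nearly all actives have a fitted effect of over 45% in size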
HEK293 viab = counter-screen for SNCA expression inhibitors: cell viability | HEK-293-SNCA-luc viability, GF-AFC fluorescence, 24 h | Potency, µM (doses to about 57.1 µM), inactives show top-dose activity change, negative = cytotoxicity, actives largely listed as cytotoxic | 0.12% of 150,000 active | AID 1671193;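 note: 0% = DMSO-treated cells and -100% = medium-only wells without cells; nearly all actives have a fitted effect of over 30% in size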
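Cytotoxicity counterscreen: after 24 h compound treatment of genome-edited SNCA-luciferase HEK-293 cells, live-cell protease substrate GF-AFC read by fluorescence after 30 min; activity scaled between DMSO (0%) and medium-only (-100%), curves Hill-fitted.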
NIH3T3 tox = NIH 3T3 cell cytotoxicity | NIH 3T3 viability, CellTiter-Glo ATP luminescence, 48-72 h | Potency, µM (highest dose often 96.7 µM), without a hit: at the highest dose activity change, negative = cytotoxicity, usual class: inhibitors | 4.3% of 94,000 active | AID 1345082; note: % is set by controls: 0 for no effect and ±100 for the full control effect; nearly all actives have a fitted effect of over 55% in size
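Viability of NIH 3T3 cells after 48 or 72 hr compound treatment at 37 °C was assessed by CellTiter-Glo, with luminescence imaged following a 10 min room-temperature step.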
FLuc inh = inhibitors of firefly (Photinus pyralis) luciferase; P08659; purified P. pyralis luciferase, luminescence, biochemical; Potency, µM (top dose mostly 115 µM), actives largely listed as inhibitors; 2.5% of 76,000 active; AID 1347043; note: % is set by controls: 0 for no effect and ±100 for the full control effect; nearly all actives have a fitted effect of over 65% in size
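Cell-free enzyme assay, 10nM P. pyralis luciferase, luciferin and ATP each at 10uM. Inhibition profiled over a 6-point titration, read as luminescence.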
HEK293 tox = cytotoxic compounds in HEK 293 cells; Potency, µM (series often up to 115 µM), inactives show at the top dose activity change, negative = cytotoxicity, hits mostly inhibitors; 6.6% of 94,000 active; HEK 293 viability, ATP luminescence (CellTiter-Glo), 48-72 h; note: % is set by controls: 0 for no effect and ±100 for the full control effect; nearly all actives have a fitted effect of over 60% in size
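qHTS cytotoxicity; HEK 293, 250 cells/well; compound pinned; 48 or 72 hr, 37 degree Celsius, 5% CO2, 95% humidity; CellTiter-Glo, 10 min RT; luminescence (ATP).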
hNpr1 antagonist = blocks ANP-stimulated signaling of human Npr1 receptor | P16066 | HEK293 hNpr1 GloSensor cGMP, ANP-stimulated luminescence | Potency, µM (doses to about 46.3 µM), inactives show at the highest dose activity change, negative = inhibition, usual class: inhibitors | 1.6% of 76,000 active; calls by dose curve; note: % is set by controls: 0 for no effect and ±100 for the full control effect; nearly all actives have a fitted effect of over 60% in size
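HEK293 cells stably expressing human Npr1 and cGMP GloSensor pGS-40F, loaded 2 h with 2% GloSensor reagent, given compound 30 min at room temperature. Luminescence read before and 20 min after 0.1 nM hNppA.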
Npr1 antag conf = confirmation of human Npr1 natriuretic peptide receptor antagonists. shares compounds with hNpr1 antagonist. HEK293 hNpr1 cGMP GloSensor luminescence, ANP-stimulated. Potency, µM (top dose mostly 57.6 µM), inactives show at the top dose activity change, negative = inhibition, usual class: inhibitors. 76% of 1,400 active; calls by dose curve; note: nearly all actives have a fitted effect of over 70% in size
Npr2 selectivity = antagonizes human Npr2, subtype selectivity check | shares compounds with hNpr1 antagonist | HEK293 hNpr2 GloSensor cGMP luminescence, CNP-stimulated | Potency, µM (titrated, usually from 57.6 µM), inactives show at the highest dose activity change, negative = inhibition, most hits filed as inhibitors | AID 1347046 | 67% of 1,400 active; calls by dose curve; note: nearly all actives have a fitted effect of over 70% in size
FLuc inh counter = FLuc enzyme inhibition, Npr1 counter-screen; 0.7% of 1,400 active; purified FLuc enzyme, luminescence, Km substrate; Potency, µM (series often up to 57.6 µM), without a hit: at the highest dose activity change, negative = inhibition, usual class: inhibitors; shares compounds with hNpr1 antagonist; AID 1347047; note: 0% is about no effect
GloSensor ctrl = control cell line activity, Npr1 antagonist counter-screen; shares compounds with hNpr1 antagonist; HEK293 GloSensor cGMP, SNP-stimulated, luminescence; Potency, µM (titrated, usually from 57.6 µM), without a hit: at the top dose activity change, negative = inhibition, usual class: inhibitors; 69% of 1,400 active; AID 1347051; calls by dose curve; note: % is set by controls: 0 for no effect and ±100 for the full control effect; nearly all actives have a fitted effect of over 70% in size
An asterisk follows results filed as active; i = inactive; ? = inconclusive; nt = no result shown; [ ] = dose if it differs, or a comment. Only some compounds are listed: those with a hit (about 7.4% of all), similar ones and a draw of the others. Unless noted, calls come from the whole dose curve; as a rule, active = well fitted curve in the direction sought with a large enough effect; inconclusive = small, poorly fitted or top-dose-only effect, or another doubt; inactive = no such curve, though single readings can be large; an effect the other way counts as inactive or inconclusive. Potency is the fitted concentration of half-maximal effect.

SMILES	SNCA expr inh	HEK293 viab	NIH3T3 tox	FLuc inh	HEK293 tox	hNpr1 antagonist	Npr1 antag conf	Npr2 selectivity	FLuc inh counter	GloSensor ctrl
Cc1ccc(Cl)cc1N1CCN(c2cc(C3CC(O)C3)ncn2)CC1 (stereo not given)	-23%	-23%	?	i	28µM*	8.9µM*	19µM*	19µM*	-2%	14µM*
CC(=O)N1CCN(c2nc3c(s2)CC(C(=O)Nc2cccc(C(C)(C)C)c2)CC3)CC1 (stereo not given)	?	?	?	i	?	18µM*	12µM*	15µM*	27%	11µM*
O=C(NCc1cccc(C(F)(F)F)c1)c1nc2sccn2c1-c1ccc(F)cc1	-3%[87.6 µM]	-7%[87.6 µM]	?	nt	?	nt	nt	nt	nt	nt
COC(=O)c1ccc2nc(C[C@@H]3C[C@@H](C(C)C)[C@H](CNC(=O)C(C)C)C=C3C)[nH]c2c1	11%[87.6 µM]	-12%[87.6 µM]	?	i	?	0%[70.6 µM]	nt	nt	nt	nt
O=C(NCc1ccc(C(F)(F)F)cc1)c1nc2cccnc2n(C2CC2)c1=O	21%	0%	?	nt	?	nt	nt	nt	nt	nt
Oc1cccc(-c2cc(C[C@@H]3CC[C@H](O)[C@@H](CNC4CCC4)O3)no2)c1	-4%[87.6 µM]	-4%[87.6 µM]	-5%[138 µM]	i	-9%[172 µM]	?	?	-14%[86.2 µM]	-3%[86.2 µM]	-25%[86.2 µM]
Cn1nc(C2CCCN(C(=O)CCC3CCCC3)C2)n(Cc2ccccc2)c1=O (stereo not given)	-5%	?	?	nt	-21%	nt	nt	nt	nt	nt
CCNC(=O)OC1CN(C(=O)c2ccc(C(C)(C)C)cc2)CCC(=O)N(C)c2ccccc21 (stereo not given)	18%[25.6 µM]	2%[23.9 µM]	-25%[46.1 µM]	nt	?	nt	nt	nt	nt	nt
N#Cc1cccc(-c2c(C(=O)NCC(F)(F)F)nc3sccn23)c1	27%[87.6 µM]	2%[87.6 µM]	?	nt	i	nt	nt	nt	nt	nt
COc1ccccc1-c1[nH]nc2ncc(C(=O)NCc3cccnc3)nc12	nt	nt	nt	nt	nt	nt	18µM*	7µM*	1%[86.2 µM]	-16%[86.2 µM]
O=C(c1ccccc1Cl)N1CCN(c2cc(-c3ccc(Cl)cc3)[nH]n2)CC1	-16%	-5%	?	i	?	7.9µM*	14µM*	14µM*	-5%	11µM*
O=C(Nc1cccc(C(F)(F)F)c1)c1cc(-c2ccc(Cl)cc2)on1	2%	4%	nt	nt	nt	nt	nt	nt	nt	nt
O=C(NCc1ccc(C(F)(F)F)cc1)c1cc(-c2ccsc2)c2nncn2n1	-4%	-13%	?	nt	?	nt	nt	nt	nt	nt
Cc1ccc(C(=O)N2CCN(c3cc(-c4ccc(Cl)cc4)[nH]n3)CC2)cc1F	0%	2%	?	i	?	18µM*	27µM*	22µM*	1%	24µM*
O=C(CC1CCCCN(Cc2ccccc2)C1=O)Nc1ccccc1F (stereo not given)	-2%	1%	?	nt	?	nt	nt	nt	nt	nt
COc1c[nH]c(CN2CCCC(CCc3ccccc3C)C2)cc1=O (stereo not given)	-3%	-9%	-11%	i	-26%	0%	nt	nt	nt	nt
